PubChem BioAssay (Tox21)
Results filed as inconclusive are left out. Active and inactive are the calls of the source. Unless noted, calls come from the whole dose curve.

Tests used:
[1] = qHTS assay to identify small molecule antagonists of the estrogen related receptor signaling pathway with the pleiotropic PPARgamma coactivator (PGC) from Tox21 10K library - cell viability counter screen (AID 1224840; active = well fitted cell-killing curve with a large enough effect in the repeat runs, not every such curve was filed as active; note: nearly all actives have a fitted effect of over 40% in size)
How it was run: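 Readout: fluorescence intensity from CellTiter-Fluor after 30 min at 37 C/5% CO2. Preceded by 17.5 h treatment of PGC/ERR cells with DMSO-dissolved compounds, added 6 h post-seeding.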

[2] = target: Thyrotropin receptor (Homo sapiens) (UniProt P16473); assay: qHTS assay to identify small molecule agonists of the thyroid stimulating hormone receptor (TSHR) signaling pathway (AID 1224843); note: nearly all actives have a fitted effect of over 45% in size
How it was run: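 Using 15 concentrations per compound in triplicate, cAMP production was monitored in TSHR-HEK293 cells after 30 min compound incubation at RT; HTRF reagents followed, with fluorescence intensity recorded after 1 h.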

[3] = qHTS assay to identify small molecule agonists of the hypoxia (HIF-1) signaling pathway - cell viability counter screen (AID 1224844); note: nearly all actives have a fitted effect of over 50% in size
How it was run: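 In this counter screen, HRE-bla ME-180 cell viability after 17 hrs of compound exposure at 37C was read by CellTiter-Glo luminescence, multiplexed with the beta-lactamase reporter measurement.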

[4] = qHTS assay to identify small molecule agonists of H2AX (AID 1224845; active = well fitted activation curve with a large enough effect in the signal ratio in the repeat runs, not every such curve was filed as active; the % refers to the signal ratio)
How it was run: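 Wild-type CHO-K1 cells plated overnight, then exposed 3 hr at 37C to compounds at 15 concentrations (0.76% DMSO). Lysed, then HTRF anti-pH2AX(S139)-cryptate/anti-H2AX-d2 detection after 24 hr at room temperature; emissions 665 and 620 nm.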

[5] = qHTS assay to identify small molecule agonists of the hypoxia (HIF-1) signaling pathway (AID 1224846; active = well fitted activation curve with a large enough effect in the signal ratio in the repeat runs, not every such curve was filed as active; the % refers to the signal ratio)
How it was run: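 ME-180 HRE-bla reporter cells; compounds in DMSO, 17 h at 37C; read-out beta-lactamase via CCF4-AM FRET.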

[6] = qHTS assay to identify small molecule agonists of H2AX - cell viability counter screen (AID 1224847); note: top concentration of the series differs between compounds; nearly all actives have a fitted effect of over 30% in size
How it was run: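 Cells plated first: CHO-K1, 1000 per well in 10% FBS medium, incubated overnight at 37C. Then 15-point compound titration added (final DMSO 0.76%) for 3 hr. Finally CellTiter-Glo added and luminescence read.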
% is set by controls: 0 for no effect and ±100 for the full control effect.

Sequence of Thyrotropin receptor (Homo sapiens) (P16473 whole entry, looked up): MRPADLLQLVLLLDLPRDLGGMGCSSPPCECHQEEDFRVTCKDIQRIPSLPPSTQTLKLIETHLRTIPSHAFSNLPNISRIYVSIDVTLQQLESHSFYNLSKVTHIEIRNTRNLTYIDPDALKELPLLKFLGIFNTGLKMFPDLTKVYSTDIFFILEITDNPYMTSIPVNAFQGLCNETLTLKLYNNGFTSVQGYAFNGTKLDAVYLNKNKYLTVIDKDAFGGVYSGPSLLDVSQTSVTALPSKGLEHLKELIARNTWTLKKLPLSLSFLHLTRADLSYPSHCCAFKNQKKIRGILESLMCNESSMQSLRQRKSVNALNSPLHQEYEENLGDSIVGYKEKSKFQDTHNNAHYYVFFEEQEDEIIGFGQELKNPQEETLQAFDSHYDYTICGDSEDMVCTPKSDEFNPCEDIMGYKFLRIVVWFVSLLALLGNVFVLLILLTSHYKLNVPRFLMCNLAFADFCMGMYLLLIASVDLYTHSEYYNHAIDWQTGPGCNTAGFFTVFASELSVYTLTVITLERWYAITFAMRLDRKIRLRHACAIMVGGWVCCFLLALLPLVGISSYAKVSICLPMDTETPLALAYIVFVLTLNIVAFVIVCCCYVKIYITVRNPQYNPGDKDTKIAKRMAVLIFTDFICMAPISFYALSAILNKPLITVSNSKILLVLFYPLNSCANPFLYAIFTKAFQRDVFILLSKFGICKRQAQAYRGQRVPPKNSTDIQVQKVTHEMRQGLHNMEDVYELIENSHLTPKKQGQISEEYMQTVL

COc1ccc(/C=N/NC(=O)c2ccncc2)cc1OC
inactive: outcome [1] | outcome [2] | outcome [3] | outcome [4] | outcome [5] | Potency [6]

NS(=O)(=O)c1ccc(Cl)c(S(N)(=O)=O)c1
inactive: outcome [1] | outcome [2] | outcome [3] | outcome [4] | outcome [5] | Potency [6]

CCCC(C)CC (stereo not drawn)
inactive: outcome [1] | outcome [2] | outcome [3] | outcome [4] | outcome [5] | Potency [6]

O=S(=O)(O)CCO
inactive: outcome [1] | outcome [2] | outcome [3] | outcome [4] | outcome [5] | Potency [6]

BrC/C=C/CBr
inactive: viability change, negative = cytotoxic [1] 5.69% [at 19 µM] | activation [2] -9.51% [at 19 µM] | activity change, negative = cytotoxicity [3] -5.88% [at 15.8 µM] | activation (H2AX phosphorylation) [4] -0.0482% [at 31.6 µM] | activation [5] -1.18% [at 15.8 µM] | activity change, negative = cytotoxicity [6] 1.6% [at 31.6 µM]

C=C(C)[C@@H]1CC[C@@H](C)C[C@@H]1O
inactive: outcome [1] | outcome [2] | outcome [3] | outcome [4] | outcome [5] | Potency [6]

CCCCCCCCCCCCC
inactive: outcome [1] | outcome [2] | outcome [3] | outcome [4] | outcome [5] | Potency [6]

Cc1nc([N+](=O)[O-])cn1-c1ccc([N+](=O)[O-])cc1
inactive: outcome [1] | outcome [2] | outcome [3] | outcome [4] | outcome [5] | Potency [6]

CCOC(=O)CCc1ccccc1
inactive: outcome [1] | outcome [2] | outcome [3] | outcome [4] | outcome [5] | Potency [6]

O=C(CN1CCN(Cc2ccc3c(c2)OCO3)CC1)N1c2ccccc2Sc2ccccc21
inactive: outcome [1] | outcome [2] | outcome [3] | outcome [4] | outcome [5] | Potency [6]

CCC1Nc2cc(Cl)c(S(N)(=O)=O)cc2S(=O)(=O)N1 (stereo not drawn)
inactive: outcome [1] | outcome [2] | outcome [3] | outcome [4] | outcome [5] | Potency [6]

CCOC(=O)OCC/C(SC(=O)OCC)=C(\C)N(C=O)Cc1cnc(C)nc1N
inactive: outcome [1] | outcome [2] | outcome [3] | outcome [4] | outcome [5] | Potency [6]

O=c1cc(O)c(Cl)c[nH]1
inactive: outcome [1] | outcome [2] | outcome [3] | outcome [4] | outcome [5] | Potency [6]

C=CC(C)(O)CC/C=C(\C)CC (stereo not drawn)
inactive: outcome [1] | outcome [2] | outcome [3] | outcome [4] | outcome [5] | Potency [6]

Nc1ccnc(=O)[nH]1
inactive: outcome [1] | outcome [2] | outcome [3] | outcome [4] | outcome [5] | Potency [6]

CCCCCCCCCCCCCC(=O)OC
inactive: outcome [1] | outcome [2] | outcome [3] | outcome [4] | outcome [5] | Potency [6]

CCCCC[Si](OCC)(OCC)OCC
inactive: outcome [1] | outcome [2] | outcome [3] | outcome [4] | outcome [5] | Potency [6]

O=C(O)c1c(Cl)ccc(Cl)c1Cl
inactive: outcome [1] | outcome [2] | outcome [3] | outcome [4] | outcome [5] | Potency [6]

CCCCCCCC/C=C\CCCCCCCC(=O)OC[C@@H](O)[C@H]1OC[C@H](O)[C@H]1O
inactive: outcome [1] | outcome [2] | outcome [3] | outcome [4] | outcome [5] | Potency [6]

CC1(N)CCC(C(C)(C)N)CC1 (stereo not drawn)
inactive: outcome [1] | outcome [2] | outcome [3] | outcome [4] | outcome [5] | Potency [6]

Cc1nc2ccccc2c(=O)o1
inactive: outcome [1] | outcome [2] | outcome [3] | outcome [4] | outcome [5] | Potency [6]

CC1=CC[C@H](CC=O)C1(C)C
inactive: outcome [1] | outcome [2] | outcome [3] | outcome [4] | outcome [5] | Potency [6]

CCOC(=O)C(=O)c1csc(NC=O)n1
inactive: outcome [1] | outcome [2] | outcome [3] | outcome [4] | outcome [5] | Potency [6]

C=CCCCCCCCCCCC
inactive: viability change, negative = cytotoxic [1] 1.26% [at 8.39 µM] | activation [2] -0.0254% [at 8.39 µM] | activity change, negative = cytotoxicity [3] 2.72% [at 6.97 µM] | activation (H2AX phosphorylation) [4] -0.58% [at 14 µM] | activation [5] -0.397% [at 7.01 µM] | activity change, negative = cytotoxicity [6] 3.67% [at 14 µM]

Cc1ccc(S(=O)(=O)NC(=O)NC2CCCCCCC2)cc1
inactive: outcome [1] | outcome [2] | outcome [3] | outcome [4] | outcome [5] | Potency [6]

N#CCCOCCOCCC#N
inactive: outcome [1] | outcome [2] | outcome [3] | outcome [4] | outcome [5] | Potency [6]

C[C@H](CCC(=O)O)[C@H]1CC[C@H]2[C@@H]3[C@H](O)C[C@@H]4C[C@H](O)CC[C@]4(C)[C@H]3C[C@H](O)[C@]12C
inactive: outcome [1] | outcome [2] | outcome [3] | outcome [4] | outcome [5] | Potency [6]

CC(C)CCCCCCOC(=O)C1CCCCC1C(=O)OCCCCCCC(C)C (stereo not drawn)
inactive: outcome [1] | outcome [2] | outcome [3] | outcome [4] | Potency [6]

C=C[Si](C)(C)O[Si](C)(C)C=C
inactive: outcome [1] | outcome [2] | outcome [3] | outcome [4] | outcome [5] | Potency [6]
